Results filed as inconclusive are left out. A number with no mark means an inactive call. The source made the active and inactive calls. Calls come from the whole dose curve; as a rule, active = well fitted curve in the direction sought with a large enough effect; inconclusive = small, poorly fitted or top-dose-only effect, or another doubt; inactive = no such curve, though single readings can be large; an effect the other way counts as inactive or inconclusive.

Among the data in PubChem BioAssay (NCATS) are Potency and outcome values, retold here.

The nature of assay [1]: UWB1.289 Cancer Cell Toxicity qHTS against the NCATS CANVASS Library (AID 1347347). Note: nearly all actives have a fitted effect of over 60% in size. Note: potency is the fitted concentration of half-maximal effect. The method in brief:
(§1)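 Step one: seed 1000 cells per well. Step two: incubate 4 h. Step three: add test compounds in 11 concentrations. Step four: culture 72 h, then add CellTiter-Glo and record luminescence after 15min.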
A general note: qHTS replaces the single test concentration by a dilution series.

Assay [2] in a line: UWB1.289-WTBRCA1 Cancer Cell Toxicity qHTS against the NCATS CANVASS Library (AID 1347354). Note: potency is the fitted concentration of half-maximal effect. The procedure, abridged: (§2)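 Luminescent ATP read-out (CellTiter-Glo, 15min at room temperature) measures survival after cells face an 11-point compound series for 72 hours at 37 degrees C/5% CO2.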
Assay [3] in a line: HEK-293 Cancer Cell Toxicity qHTS against the NCATS CANVASS Library (AID 1347355). For outcome: series mostly up to about 46 µM. Note: nearly all actives have a fitted effect of over 65% in size. Note: potency is the fitted concentration of half-maximal effect. The procedure, abridged: as §2
Assay [4] concerns NAD(P)H diaphorase (Clostridium kluyveri). The assay can be described thus: Diaphorse counterscreen qHTS: Assay Interference Panel against the NCATS CANVASS Library (AID 1347362). The method in brief: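 Clostridium kluyveri diaphorase in PBS + 0.01% Tween-20 preincubated 15 min with compounds. Resazurin and NADH then added for 5 min at room temperature in the dark; resorufin fluorescence read (ex 525, em 598).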

Assay [5] in a line: KB-8-5-11 Cancer Cell Toxicity qHTS against the NCATS CANVASS Library (AID 1347364). Note: nearly all actives have a fitted effect of over 75% in size. Note: potency is the fitted concentration of half-maximal effect. The method in brief: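 Plate 500 KB-8-5-11 cells per well in DMEM + 10% FBS, add compounds by pin transfer, incubate 72 hr at 37C. Add CellTiter-Glo, wait 10 minutes at room temperature, read luminescence.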
Assay [6] in a line: SDT Cancer Cell Toxicity qHTS against the NCATS CANVASS Library (AID 1347365). Note: nearly all actives have a fitted effect of over 60% in size. Note: potency is the fitted concentration of half-maximal effect. The method in brief:
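qHTS, SDT dog glioma line, 500 cells/well; cpds 11 pts; 72 hr, 37C, 5% CO2; CellTiterGlo ATP luminescence.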

A short description of assay [7]: KB-3-1 Cancer Cell Toxicity qHTS against the NCATS CANVASS Library (AID 1347366). Note: nearly all actives have a fitted effect of over 75% in size. Note: potency is the fitted concentration of half-maximal effect. The procedure, abridged: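 KB-3-1 cells (500 cells/well) in DMEM + 10% FBS were treated with compounds for 72 hr at 37C, 5% CO2. Viability was read as CellTiter-Glo luminescence after 10 minutes at room temperature.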
The nature of assay [8]: qHTS for Hypoxia signaling pathway (HIF-1) agonists against the NCATS CANVASS Library (AID 1347375). The procedure, abridged: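 ME-180 HRE-bla reporter cells; 2,000/well, 0.5% dialyzed FBS; cpd added after 5 h, 17 h 37C/5% CO2; CCF4-AM 2 h RT; FRET 460/530 nm; CellTiter-Glo viability same wells, 30 min.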
Assay [9] is described as follows: DH5-alpha competent E. coli microbial cell viability qHTS against the NCATS CANVASS Library (AID 1347377). The conditions noted are these: outcome: dose series up to 46.1 µM unless noted. The procedure, abridged: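 qHTS, 11-pt; E. coli DH5-alpha, 0.2 OD; o/n 37C/5% CO2; BacTiter-Glo, 20 min RT; luminescence.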
Assay [10] can be described thus: qHTS for H2AX Agonists against the NCATS CANVASS Library (AID 1347378). The procedure, abridged: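 CHO-K1 cells were plated overnight at 37C, then exposed to compounds (concentration series, 0.76% DMSO final) for 3 hr at 37C. Lysates received Eu-cryptate anti-pH2AX (S139) and d2 anti-H2AX antibodies; after 24 hr at room temperature, TR-FRET 665/620 nm ratio was read.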

A short description of assay [11]: qHTS for Activators of p53 Stress Response Pathway screened against the NCATS CANVASS Library (AID 1347388). Note: potency is the fitted concentration of half-maximal effect. The method in brief: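 p53RE-bla HCT-116 cells (4000/well) were pre-incubated for 5 h, then treated with compound (11 points) for 16 h at 37C. After 2 h with CCF4, the 460/530 nm ratio gave reporter activation; CellTiter-Glo measured viability.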
The nature of assay [12]: Secretion counterscreen for inhibitors of the SERCaMP assay screened against the NCATS CANVASS Library (AID 1347390).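 Note: light from luciferase secreted into medium read as a measure of general secretion.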 Note: potency is the fitted concentration of half-maximal effect. The procedure, abridged: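 SH-SY5Y cells expressing constitutively secreted GLuc, 1000 cells/well, attached 4 h at 37C, then exposed to compounds (0.001 - 77 uM, 11-pnt series) for 20 h. Coelenterazine added; luminescence read to flag secretory-pathway interferers.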
Background: A counterscreen serves to expose hits that act by an unwanted route or on another target.

Assay [13] in a line: qHTS for activators of dead-cell proteases activity screened against the NCATS CANVASS Library (AID 1347392).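 Note: luminescence from protease leaking out of membrane-damaged cells cleaving impermeant substrate; rising signal means more cytotoxicity.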 The procedure, abridged:
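HepG2 cells, 2000/well, attached 18 h at 37C, then exposed to compounds (11-point qHTS) for 5 h. Dead-cell protease release read as luminescence from cell-impermeant AAF-aminoluciferin substrate after 15 min at room temperature.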

Assay [14] is described as follows: qHTS for inhibitors of ER calcium dysfunction: SERCaMP assay screened against the NCATS CANVASS Library (AID 1347393). Note: nearly all actives have a fitted effect of over 40% in size. Note: potency is the fitted concentration of half-maximal effect. The procedure, abridged: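 SH-SY5Y GLuc-SERCaMP, 1000 cells/well, 4 h attach; cpd 16 h, 37C/5% CO2; thapsigargin (added as 6x 600 nM) 4 h; coelenterazine; luminescence. Reduced reporter release = ER Ca stabilization.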
Assay [15] in a line: qHTS for inhibitors of Wild type Zika virus screened against the NCATS CANVASS Library (AID 1347396).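 Note: ATP luminescence of surviving cells so rescue from viral cell killing; series mostly up to about 46 µM.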 The procedure, abridged: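 Vero 766 cells, 1000/well, o/n attach; cpds pin-transferred (11-pt qHTS); WT Zika added; 72 h, 37C, 5% CO2; CellTiter Glo lumi. Uninfected + vehicle = 100% inhibition.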
Assay [16] is described as follows: Viability qHTS for inhibitors of the SERCaMP assay screened against the NCATS CANVASS Library (AID 1347400). Note: nearly all actives have a fitted effect of over 70% in size. Note: potency is the fitted concentration of half-maximal effect. The procedure, abridged:
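SH-SY5Y SERCaMP MJH297 cells, 1000/well; 4 h settle, 37C/5% CO2; pin-transferred cpds; 48 h; CellTiter-Glo lum. Pos ctrl bortezomib 0.0001 - 4.6 uM.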

Assay [17] is described as follows: Redox Reaction Profiling qHTS: Assay Interference Panel against the NCATS CANVASS Library (AID 1347401). Note: potency is the fitted concentration of half-maximal effect. The method in brief: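 Compounds in 11-point series incubated with 5 uM resazurin and 200 uM DTT in 50 mM HEPES pH 7.3, 50 mM NaCl. Resorufin fluorescence (Ex 525/Em 598) read before and after 15 min in the dark.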
A short description of assay [18]: SW1088 Cancer Cell Toxicity qHTS against the NCATS CANVASS Library (AID 1347350). Note: nearly all actives have a fitted effect of over 75% in size. Note: potency is the fitted concentration of half-maximal effect. The method in brief:
as §1

A short description of assay [19]: A2780 Cisplatin Sensitive Ovarian Cancer Cell Toxicity qHTS against the NCATS CANVASS Library (AID 1347353). Note: nearly all actives have a fitted effect of over 60% in size. Note: potency is the fitted concentration of half-maximal effect. The procedure, abridged:
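Luminescent ATP content (ATPLite, 10 min at room temperature) served as the read-out after cells had been exposed to compounds for 72 hours at 37 °C. Dosing followed an 11-point concentration series.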

Assay [20] is described as follows: qHTS for Hypoxia signaling pathway (HIF-1) antagonists against the NCATS CANVASS Library (AID 1347374). Note: nearly all actives have a fitted effect of over 60% in size. Note: potency is the fitted concentration of half-maximal effect. The procedure, abridged: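 HRE-bla ME-180 cells in medium with 0.5% dialyzed FBS received compounds (11-point series) plus CoCl2 (60 uM addition stock) for 17 hrs at 37C. Beta-lactamase activity read with CCF4 (405 nm ex, 460/530 nm em); CellTiter-Glo viability measured in same wells.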

Turning to `CC1(C)C=Cc2c(ccc3c2OC[C@@H](c2ccc(O)cc2O)C3)O1`, the Potency entry in assay [1], in [2], in assay [3], in assay [4], in assay [5] and in assay [6] was “inactive” in each case. Besides, the Potency entry in assay [7], in assay [8], in assay [10], in assay [11], in [12] and in [13] was “inactive” each time. Further, the Potency result in assay [15], in assay [16] and in assay [17] was “inactive” in each case. In addition, in assay [9], the outcome was inactive. Besides, the Potency in [14] was 30.5 µM (active).
For the molecule `C=C1/C=C\C(CCC)=C\c2csc(n2)C(C)NC(=O)C[C@@]2(CC(=O)O)CCC(=C)[C@H](C1)S2` (stereo partly drawn), the Potency entry in [1], in [18], in assay [19], in [2], in assay [3] and in assay [4] was “inactive” throughout. For the same molecule, the Potency result in [5], in assay [7], in [20], in [8], in assay [10] and in assay [11] was “inactive” throughout. Also, the Potency result in assay [12], in [13], in assay [14], in assay [15], in [16] and in [17] was “inactive” throughout. Besides, the call in assay [9] was inactive.
As for `CN1CCc2cc3c(c4c2[C@H]1[C@@H](O)c1ccccc1-4)OCO3`, the Potency result in assay [18], in assay [2], in assay [8], in assay [10], in assay [13] and in assay [15] was “inactive” each time. Further, the Potency in assay [3] is 23.5 µM (active); in [6], 18.7 µM (active); in assay [20], 11.8 µM (active); in [11] it was 26.3 µM (active); in [14], 34.3 µM (active); in assay [17] it was 7.64 µM (active).
In the case of `CS/C=C/C(N)=O`, the Potency result in assay [1], in assay [18], in [19], in [2], in assay [3] and in [4] was “inactive” each time. Further, the Potency result in assay [5], in [6], in assay [7], in [20], in assay [8] and in assay [10] was “inactive” in each case. The Potency entry in assay [11], in [12], in [13], in assay [14], in assay [15] and in assay [16] was “inactive” throughout. Also, in [17], the Potency result is “inactive”. Besides, in assay [9], the call was inactive.
As for `COc1ccc(/C=C2\COc3cc(O)ccc3C2=O)cc1`, the Potency result in assay [1], in [2], in [4], in assay [7], in assay [8] and in assay [10] was “inactive” each time. For the same molecule, the Potency entry in assay [12], in assay [13] and in [17] was “inactive” in each case. Also, the Potency in assay [19] is 14.8 µM (active). Moreover, the molecule was classed as inactive in assay [9].
As for `COC1C(O)C(OC(N)=O)C(Oc2ccc3c(O)c(NC(=O)c4ccc(O)c(CC=C(C)C)c4)c(=O)oc3c2C)OC1(C)C` (stereo not drawn), the Potency result in assay [1], in assay [18], in assay [19], in [2], in assay [3] and in [4] was “inactive” in each case. Also, the Potency entry in [5], in [6], in assay [7], in assay [20], in assay [8] and in assay [10] was “inactive” throughout. In addition, the Potency entry in [11], in assay [13], in assay [15], in assay [16] and in [17] was “inactive” throughout. For the same molecule, the molecule was called inactive in assay [9]. The Potency is 24.3 µM (active) in assay [12] and 27.2 µM (active) in [14].
Regarding `CCC[C@@H](C)/C=C(\C)[C@H](O)[C@H](C)/C=C/CC[C@@H](O)[C@H](C)[C@H](O)[C@H](C)[C@H](O)[C@H](C)[C@H]1O[C@H]([C@H](C)C(=O)O)CC[C@@H]1C`, the Potency in [1] was 6.66 µM (active); in assay [18] it was 2.11 µM (active); in [2] it was 13.3 µM (active); in assay [3] it was 14.8 µM (active); in [5] it was 11.8 µM (active); in assay [6], 9.35 µM (active). Besides, the Potency was 11.8 µM (active) in [7], 2.98 µM (active) in assay [20], 38.4 µM (active) in assay [12] and 27 µM (active) in assay [16]. Further, the Potency result in [4], in assay [10], in assay [14] and in assay [17] was “inactive” in each case.
